This passage reports INHIBITION results from ChEMBL document CHEMBL4513216, “Probing the Open Global Health Chemical Diversity Library for Multistage-Active Starting Points for Next-Generation Antimalarials” (ACS Infect Dis, 2020).

In all, about 68,000 compounds went through this assay and about 2,700 (4%) showed an effect of 50% or more. The entries come from a sample that favours strong results as a whole.

The experiment relates to Plasmodium berghei. As to the kind of experiment: Screen against P. berghei liver stage (PbLuc), transformed with Luciferase, at 2uM. The class given is functional, HepG2. The settings on record: tested at 2 uM.
For the compound `CN(C)C(=O)N1CC[C@@H](O)[C@@H]1Cc1ccccc1`, the INHIBITION was found to be 48.52%. On to `Cc1ccc(Cl)cc1N1CCC(CNC(=O)CC(F)(F)F)C1` (stereo not drawn), for which the INHIBITION was found to be 42.92%. As to `Cc1ccc([C@@]2(O)CC[C@@H]3CN(S(=O)(=O)C(C)C)C[C@@H]32)cc1`, the INHIBITION worked out at 40.31%. For `CNC(=O)C1Cn2ccnc2C2(CCN(Cc3cccc(C)n3)CC2)O1` (stereo not drawn) the value was -15.95%; for `CC(=O)N1N=C(c2ccccc2)OC1C(=O)NCCC1=CCCCC1` (stereo not drawn), 85.54%; for `Cc1cccnc1CN1CCOC(Cc2cccc3ccccc23)C1` (stereo not drawn), 31.05%. `COCCCNc1c(C#N)c2c(c3nncn13)CN(C)CC2`: the INHIBITION came to 52.23%. To `c1cnnc(N[C@@H]2CC[C@@H]3CN(Cc4c[nH]c5ccccc45)C[C@@H]32)c1` belongs -2.96%; to `c1ccc(Oc2cccc(OC34CCCN(CC3)C4)c2)cc1` (stereo not drawn), 43.72%. For `COc1ccccc1C1(CNc2ccc(C(=O)N(C)C)cn2)CC1` the value was 50.61%; for `COCCN1CCCC(O)(CN2CCN(Cc3ccncc3)CC2)C1=O` (stereo not drawn), 15.73%. Take `CS(=O)(=O)N1CCCC12CCCN(S(=O)(=O)c1cccc(F)c1)C2` (stereo not drawn): the INHIBITION was determined as 32.41%. On to `COc1cccc(-c2cc(NCCO)nc3[nH]ccc23)n1`, for which the INHIBITION came out at 0.51%. To `CC(C)N(C)Cc1ncn2c1CN(C(=O)C1CCCO1)CCC2` (stereo not drawn) belongs 21.7%. With `CCN(CC)C(=O)c1ccn(COc2ccc(F)cc2)n1`, the INHIBITION came out at 17.7%. As to `NC(=O)N1CC2(CCNCC2)c2cc(Cl)ccc21`, the INHIBITION was 6.12%.

With `CN(C)C(=O)CS(=O)(=O)Cc1ccn(-c2cccc(F)c2)n1`, the INHIBITION is recorded as -19.29%. To `Cc1nnc(SCCCNc2cc(C3CC3)ncn2)s1` belongs 60.35%; to `Cn1ccc(C(=O)N2C[C@@H]3CN(CC4CC4)CCO[C@@H]3C2)n1`, 42.79%. To `COc1ccc(CN2CCN(C3CCc4ccccc4C3)CC2)cc1O` (stereo not drawn) belongs 59.48%; to `CNc1nc(C(=O)N2CCn3nc(C(=O)OC)cc3C2)cs1`, -0.15%. For the compound `Cc1cccc(-c2nc(CN3CCCC3Cn3cc(C)cn3)no2)c1` (stereo not drawn), the INHIBITION is 1.36%. For `c1ccc(-c2ncn(CCCN3CCOCC3)c2-c2ccncc2)cc1` the value was 64.9%.

With `CC(C)NC(=O)N1CCOC2(CCCN(c3cccc(C#N)c3)C2)C1` (stereo not drawn), the INHIBITION is recorded as 24.82%. For `CCc1ncncc1C(=O)NCCNS(=O)(=O)c1ccc(C)cc1` the value was -41.64%; for `Cc1c(NC(=O)NC2CCOCC2)cccc1C(=O)N1CCCC1`, 48.39%; for `Cn1cc2c(n1)C(CNC1CCOCC1)OCC2` (stereo not drawn), -10.78%. Regarding `Cc1cnc(Nc2cccc(C3CCCN3Cc3cn(C)nc3C)n2)s1` (stereo not drawn), the INHIBITION was found to be -15.38%.

For the compound `CCCc1cc(CN(C)C2CCSCC2)n[nH]1`, the INHIBITION worked out at 36.28%. For `O=C(NCc1ccccn1)[C@@]12CCO[C@@H]1CCN(c1ncccn1)C2` the value was -20.87%; for `COc1ccc(CC(=O)N2CCCC(n3nc(C)cc3C)C2)cc1` (stereo not drawn), 52.87%; for `Cc1nn(C)c(C)c1C1COCCN1C(=O)c1cc(F)ccc1F` (stereo not drawn), 21.52%. Take `CCOc1cccc2c1OCC(=O)N(c1ccc3c(c1)OCO3)C2`: the INHIBITION is 25.73%. `Cn1cnnc1C1CCCN(c2nc3ccccc3o2)C1` (stereo not drawn): the INHIBITION is 44.25%. Consider `CCC(NC(=O)c1cnc(N(C)C)nc1C)c1ccncc1` (stereo not drawn), for which the INHIBITION is recorded as 57.34%. For `CC(C)(C)c1ncc(C(=O)NCCSc2ccccn2)c(O)n1` the value was 68.02%; for `COCC(=O)N1CCC2(COCc3cnc(-c4ccccc4)nc32)C1` (stereo not drawn), -22.64%; for `COc1cccc(C2c3c(n[nH]c3C)N=C3COC(=O)C32)c1OC` (stereo not drawn), -35.07%. To `CCOc1ccccc1N1CCN(C(=O)NCc2cc[nH]n2)CC1` belongs 56.02%. `COCc1nnc(-c2cccc(C(=O)N(C(C)C)C3CCC3)c2)o1`: the INHIBITION stood at 21.97%. In the case of `COC(=O)[C@@H]1Cc2ncn(C)c2CN1S(=O)(=O)c1ccc(Cl)cc1`, the INHIBITION turned out to be 57.85%. Take `CNc1cc(C)nc(C2CN(Cc3cc[nH]n3)CCO2)c1` (stereo not drawn): the INHIBITION was found to be 21.37%. To `N#CCCN(c1ccccc1)S(=O)(=O)CC1CCCCO1` (stereo not drawn) belongs 16.87%; to `Cc1nc(NC(=O)N2CCCC(N(C)C)C2)nn1C` (stereo not drawn), 15.68%. To `O=S1(=O)CCCN1Cc1coc(-c2ccc(C(F)(F)F)cc2)n1` belongs 1.8%. For the compound `CC(=O)Nc1nc(C(=O)NCc2ccc(N3CCOC(C)C3)nc2)cs1` (stereo not drawn), the INHIBITION was 13.36%. As to `CCNC(=O)C1(CC2CC(c3ccccc3OC)=NO2)CCOCC1` (stereo not drawn), the INHIBITION amounted to -2.93%. For `CC(NC(=O)COCC(F)(F)F)c1nnc2n1CCCCC2` (stereo not drawn) the value was 15.08%. Turning to `O=C(Cn1ccc2ccc(Cl)cc21)NCc1ccc(C(=O)O)cc1`, the INHIBITION stood at 30.98%. To `CNC(=O)c1nc(COc2c(C)occc2=O)no1` belongs 20.19%; to `COc1ncccc1CNC(=O)NCc1ccco1`, -2.87%; to `Cc1nc(C2CCCN(C(=O)Cn3ccccc3=O)C2)sc1C` (stereo not drawn), 14.77%.

With `O=c1c2ccccc2ncn1Cc1cc(C2CC2)[nH]n1`, the INHIBITION is reported as 34.98%.
